VP16 counter = counter-screen for ROR gamma inhibitors: Gal4-VP16 reporter | Drosophila S2 Gal4-VP16 UAS-luciferase, luminescence, 20 h | Potency, µM (highest dose often 53.6 µM), actives largely listed as inhibitors | actives 3.5% (n = 310,000) | AID 2546;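 also: Gal4-VP16 expression switched on by copper sulfate through the metallothionein promoter; nearly all actives have a fitted effect of over 50% in size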
HepG2 tox = counter-screen for TGF-b inhibitors: cytotoxicity in HepG2 cells; HepG2 CAGA-GFP viability, ATP luminescence, 18 h; Potency, µM (doses to about 46.1 µM), hits mostly cytotoxic; actives 0.76% (n = 410,000)
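HepG2 CAGA-GFP cells (1000/well, DMEM with 1% FBS) received compound, then TGF-beta at 500 pg/mL final, and were incubated 18 hours at 37 degrees C. Viability was read by CellTiter-Glo luminescence. Media-only wells were set as complete cell-killing and DMSO as no toxicity.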
TGFb inhibitor = inhibitors of TGF-b signaling | HepG2 CAGA-GFP TGF-b/SMAD3 reporter, GFP fluorescence, 18 h; TGF-beta stimulated, 500 pg/mL final | Potency, µM (doses to about 46.1 µM), actives largely listed as inhibitors | actives 1.2% (n = 410,000) | AID 588855; also: nearly all actives have a fitted effect of over 65% in size
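Inhibition was scored as loss of TGF-beta-induced (500 pg/mL final, 18 hours, 37 degrees C) GFP in HEPG2 cells carrying a CAGA-GFP reporter, in DMEM with 1% FBS. Well GFP was summed per cell; Activity was normalised to unstimulated and stimulated DMSO wells, then concentration-response fitting.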
RORgamma inh = inhibitors of mouse ROR gamma transcriptional activity; P51450; Drosophila S2 Gal4-RORgamma UAS-luciferase reporter, 20 h; Potency, µM (titrated, usually from 53.6 µM), actives largely listed as inhibitors; actives 5.4% (n = 310,000); also: nearly all actives have a fitted effect of over 60% in size
Target sequence (P51450 whole entry, looked up, the tested form may be a part): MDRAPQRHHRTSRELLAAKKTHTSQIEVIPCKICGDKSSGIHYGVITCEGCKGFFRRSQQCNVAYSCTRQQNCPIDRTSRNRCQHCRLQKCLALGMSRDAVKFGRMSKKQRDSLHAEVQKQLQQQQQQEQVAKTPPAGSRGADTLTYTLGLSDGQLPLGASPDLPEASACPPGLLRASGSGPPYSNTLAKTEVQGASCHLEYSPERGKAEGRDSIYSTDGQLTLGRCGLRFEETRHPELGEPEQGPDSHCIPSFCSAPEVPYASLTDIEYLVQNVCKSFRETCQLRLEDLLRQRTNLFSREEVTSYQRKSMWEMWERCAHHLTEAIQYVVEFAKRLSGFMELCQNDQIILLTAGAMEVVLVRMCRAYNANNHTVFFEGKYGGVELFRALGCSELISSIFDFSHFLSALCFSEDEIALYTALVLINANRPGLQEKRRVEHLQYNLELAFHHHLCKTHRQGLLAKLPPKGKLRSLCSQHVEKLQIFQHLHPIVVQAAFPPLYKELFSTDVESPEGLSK
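Compounds are pin-transferred onto Drosophila Schneider cells expressing a copper-inducible Gal4–ROR gamma transactivation domain fusion. After 1 hr, copper sulfate is added to 700 uM final; luciferase is read 20 hr later.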
S2 tox = reduces viability in counter-screen for ATXN expression inhibitors; actives 0.49% (n = 400,000); AID 651635; Potency, µM (series often up to 56.7 µM), actives largely listed as cytotoxic; S2 cells (HEK-293 line with an ATXN2-luciferase reporter) viability, CellTiter-Fluor protease fluorescence, 24 h; also: nearly all actives have a fitted effect of over 40% in size
ATXN2 expr inh = ATXN2 expression inhibition; HEK-293 ATXN2-luciferase reporter, luminescence, 24 h; actives 0.72% (n = 360,000); Potency, µM (top dose mostly 57 µM), usual class: inhibitors; also: nearly all actives have a fitted effect of over 55% in size
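ATXN2-luciferase reporter cells (luciferase flanked by upstream and downstream ATXN2 gene portions) were treated 24 h at 37 °C with compounds at up to 57 uM. SteadyGlo luminescence gave expression; GF-AFC fluorescence gave viability.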
Large screens that a line does not name were inactive; ! = not confirmed by another sample. In the library only some 6.1% were active in any assay of this set; here they are far more common. Calls follow the shape of the dose curve; as a rule, active = well fitted curve in the direction sought with a large enough effect; inconclusive = small, poorly fitted or top-dose-only effect, or another doubt; inactive = no such curve, though single readings can be large; an effect the other way counts as inactive or inconclusive.

Cc1ccc(/C=C/C(=O)NC(=S)Nc2ccccc2C(=O)NC2CCCCC2)cc1	TGFb inhibitor inconclusive, RORgamma inh inconclusive, S2 tox inconclusive, ATXN2 expr inh inconclusive
CCOc1ccc(C(=O)CC(NCc2cccs2)C(=O)O)cc1 (configuration not stated)	VP16 counter 13µM, RORgamma inh 4.5µM
CCCn1c(COc2ccccc2OC)nc2ccccc21	VP16 counter inconclusive, RORgamma inh 10µM
Cc1ccc(NC(=O)COC(=O)c2ccccc2OCC(=O)N(C)C)cc1	none (no result: VP16 counter, RORgamma inh, S2 tox, ATXN2 expr inh)
CN(C)S(=O)(=O)c1cccc(NC(=S)N2CCc3ccccc32)c1	VP16 counter inconclusive, TGFb inhibitor inconclusive, RORgamma inh 14.1µM, S2 tox inconclusive
Cc1occc1C(=O)N/N=C/c1ccccn1	RORgamma inh 10µM
COc1cc(/C=C/C(=O)c2cccc([N+](=O)[O-])c2)cc(OC)c1OC	VP16 counter inconclusive, TGFb inhibitor inconclusive, RORgamma inh 15.8µM, S2 tox inconclusive
COc1ccccc1N1CCN(S(=O)(=O)c2ccc3c(c2)CCCN3C(C)=O)CC1	TGFb inhibitor inconclusive (no result: VP16 counter, RORgamma inh)
Cc1nn(C(C)C(=O)NCc2cccc(F)c2)c(=O)c2c1sc1ccccc12 (configuration not stated)	none (no result: VP16 counter, RORgamma inh, S2 tox, ATXN2 expr inh)
FC(F)(F)c1ccccc1-c1ccc2ncnc(NC3CC3)c2c1	VP16 counter inconclusive (no result: HepG2 tox, TGFb inhibitor, S2 tox, ATXN2 expr inh)
Cc1cc(C)c(OCC(=O)N(Cc2cccc(F)c2)Cc2ccco2)c(C)c1	HepG2 tox 11µM (no result: VP16 counter, RORgamma inh, S2 tox, ATXN2 expr inh)
COc1ccc(N2CCN(CCNC(=O)c3ccc4c(c3)[nH]c(=S)n3c5ccccc5nc43)CC2)cc1	VP16 counter 3.55µM, RORgamma inh 6.31µM
C/C(=N\NC(=S)NCCc1ccccc1)c1ccc(C#N)cc1	VP16 counter 8.9µM, RORgamma inh 4µM
Cc1nn(-c2ccccc2)cc1/C=N/NC(N)=S	VP16 counter 4.5µM, TGFb inhibitor inconclusive, RORgamma inh 2.5µM, S2 tox inconclusive
C#Cc1cccc(Nc2ncnc3cc(OC)c(OCCCCCCC(=O)NO)cc23)c1	none (no result: VP16 counter, HepG2 tox, TGFb inhibitor, RORgamma inh, S2 tox)
CN(C1CCCCC1)S(=O)(=O)c1ccc2c(c1)c(=O)c(C(=O)N1CCN(c3ccccc3)CC1)cn2C	none (no result: VP16 counter, RORgamma inh)
COc1ccc2cc(C(=O)/C=C/c3cc(OC)c(O)c(OC)c3)ccc2c1	VP16 counter inconclusive, HepG2 tox 17.8µM, TGFb inhibitor inconclusive, RORgamma inh inconclusive, S2 tox inconclusive
COC(=O)N/N=C\c1cc(Br)ccc1OCc1ccccc1	RORgamma inh inconclusive
C=CCOc1c(Br)cc(CNc2nccs2)cc1OC	VP16 counter 18µM, RORgamma inh 13µM
COc1ccccc1C(NC(C)=O)c1cc(Cl)c2cccnc2c1O (configuration not stated)	VP16 counter 2.8µM, TGFb inhibitor inconclusive, RORgamma inh 2.2µM, ATXN2 expr inh inconclusive
CC(C)c1onc(-c2c(Cl)cccc2Cl)c1COc1ccc(C=Cc2cccc(C(=O)O)c2)c(Cl)c1	none (no result: VP16 counter, HepG2 tox, TGFb inhibitor, RORgamma inh, S2 tox)
Cc1ccccc1NC(=O)c1c(C)oc2ccc(O)c(CN3CCC(C)CC3)c12	TGFb inhibitor inconclusive, S2 tox inconclusive (no result: VP16 counter, RORgamma inh)
COc1cccc(C(=O)N/N=c2/oc3ccccc3cc2C(N)=O)c1	S2 tox inconclusive
O=C(Nc1ccc2c(c1)OCO2)c1cc(-c2cccc(O)c2)on1	VP16 counter 14.1µM, RORgamma inh 7.08µM
O=C(O)c1cc(-c2ccc(Cl)cc2)n[nH]1	none (no result: VP16 counter)
CN1CCN(Cc2nc3ccccc3c(=O)n2Cc2nc(-c3ccc4ccccc4c3)cs2)CC1	VP16 counter inconclusive, HepG2 tox 16µM!, TGFb inhibitor inconclusive, RORgamma inh inconclusive, ATXN2 expr inh inconclusive (no result: S2 tox)
Cc1cc(Br)ccc1NC(=S)NCCc1ccccc1	VP16 counter 6.3µM, RORgamma inh 2.5µM
Cc1ccc(Nc2ncc(C(=O)N3CCN(c4ccc(F)cc4)CC3)c3ccccc23)cc1Cl	TGFb inhibitor inconclusive (no result: VP16 counter, RORgamma inh, S2 tox)
COc1ccc(NC(=O)C2CC23CCN(Cc2cccc4ncccc24)CC3)cc1Cl (configuration not stated)	none (no result: VP16 counter, HepG2 tox, TGFb inhibitor, RORgamma inh, ATXN2 expr inh)
COC(=O)Cc1cc(=O)[nH]c(Nc2nc3ccccc3o2)n1	VP16 counter inconclusive
CCc1ccc(/C=N/NC(=O)c2cc(C)on2)s1	VP16 counter 5.62µM, RORgamma inh 5.62µM

Screening results deposited in PubChem by National Center for Advancing Translational Sciences (NCATS).
